# Results from ChEMBL document CHEMBL1961873, “Compounds: GSK PKIS; Assays: Nanosyn kinase panel” (2012).
# What was measured:
# [1] = test system: Epidermal growth factor receptor (Homo sapiens), P00533 [T790M]; conditions: at 1 µM
# [2] = test system: Epidermal growth factor receptor (Homo sapiens), P00533 [L858R,T790M]; conditions: at 0.1 µM
# [3] = test system: Epidermal growth factor receptor (Homo sapiens), P00533 [L858R,T790M]; conditions: at 1 µM
# [4] = target: Ephrin type-A receptor 2 (Homo sapiens) (UniProt P29317); conditions: at 0.1 µM
# Sequence of Ephrin type-A receptor 2 (Homo sapiens) (P29317 whole entry): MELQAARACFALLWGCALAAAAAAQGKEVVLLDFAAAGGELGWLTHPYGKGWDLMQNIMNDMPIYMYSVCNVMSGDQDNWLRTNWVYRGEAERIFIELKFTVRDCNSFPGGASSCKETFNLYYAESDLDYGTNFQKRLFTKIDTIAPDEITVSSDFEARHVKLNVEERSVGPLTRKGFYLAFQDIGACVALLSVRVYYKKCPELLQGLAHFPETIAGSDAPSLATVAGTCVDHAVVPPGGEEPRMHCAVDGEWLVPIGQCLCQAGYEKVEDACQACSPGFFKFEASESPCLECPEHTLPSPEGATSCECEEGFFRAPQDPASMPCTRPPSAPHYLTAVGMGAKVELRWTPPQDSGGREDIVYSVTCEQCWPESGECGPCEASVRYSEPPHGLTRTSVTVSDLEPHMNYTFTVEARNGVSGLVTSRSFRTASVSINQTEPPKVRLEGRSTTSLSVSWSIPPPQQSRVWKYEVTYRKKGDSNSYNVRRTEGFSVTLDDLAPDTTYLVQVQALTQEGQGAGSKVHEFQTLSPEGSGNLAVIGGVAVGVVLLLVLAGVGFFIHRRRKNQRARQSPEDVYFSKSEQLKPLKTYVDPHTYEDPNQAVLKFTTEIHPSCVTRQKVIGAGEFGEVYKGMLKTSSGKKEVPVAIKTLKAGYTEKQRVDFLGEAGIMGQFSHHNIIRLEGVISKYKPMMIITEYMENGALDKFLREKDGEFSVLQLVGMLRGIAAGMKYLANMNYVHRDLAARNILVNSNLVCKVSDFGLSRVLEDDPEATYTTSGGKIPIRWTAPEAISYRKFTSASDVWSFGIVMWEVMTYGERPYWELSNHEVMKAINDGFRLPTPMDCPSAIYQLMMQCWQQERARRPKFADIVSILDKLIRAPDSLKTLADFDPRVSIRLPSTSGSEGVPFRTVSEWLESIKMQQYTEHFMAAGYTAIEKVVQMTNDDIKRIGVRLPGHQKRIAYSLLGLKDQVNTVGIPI
# [5] = target: Ephrin type-A receptor 2 (Homo sapiens) (UniProt P29317); conditions: at 1 µM
# [6] = target: T1, Ephrin type-A receptor 3 (Homo sapiens) (UniProt P29320); conditions: at 0.1 µM
# T1 sequence (whole entry): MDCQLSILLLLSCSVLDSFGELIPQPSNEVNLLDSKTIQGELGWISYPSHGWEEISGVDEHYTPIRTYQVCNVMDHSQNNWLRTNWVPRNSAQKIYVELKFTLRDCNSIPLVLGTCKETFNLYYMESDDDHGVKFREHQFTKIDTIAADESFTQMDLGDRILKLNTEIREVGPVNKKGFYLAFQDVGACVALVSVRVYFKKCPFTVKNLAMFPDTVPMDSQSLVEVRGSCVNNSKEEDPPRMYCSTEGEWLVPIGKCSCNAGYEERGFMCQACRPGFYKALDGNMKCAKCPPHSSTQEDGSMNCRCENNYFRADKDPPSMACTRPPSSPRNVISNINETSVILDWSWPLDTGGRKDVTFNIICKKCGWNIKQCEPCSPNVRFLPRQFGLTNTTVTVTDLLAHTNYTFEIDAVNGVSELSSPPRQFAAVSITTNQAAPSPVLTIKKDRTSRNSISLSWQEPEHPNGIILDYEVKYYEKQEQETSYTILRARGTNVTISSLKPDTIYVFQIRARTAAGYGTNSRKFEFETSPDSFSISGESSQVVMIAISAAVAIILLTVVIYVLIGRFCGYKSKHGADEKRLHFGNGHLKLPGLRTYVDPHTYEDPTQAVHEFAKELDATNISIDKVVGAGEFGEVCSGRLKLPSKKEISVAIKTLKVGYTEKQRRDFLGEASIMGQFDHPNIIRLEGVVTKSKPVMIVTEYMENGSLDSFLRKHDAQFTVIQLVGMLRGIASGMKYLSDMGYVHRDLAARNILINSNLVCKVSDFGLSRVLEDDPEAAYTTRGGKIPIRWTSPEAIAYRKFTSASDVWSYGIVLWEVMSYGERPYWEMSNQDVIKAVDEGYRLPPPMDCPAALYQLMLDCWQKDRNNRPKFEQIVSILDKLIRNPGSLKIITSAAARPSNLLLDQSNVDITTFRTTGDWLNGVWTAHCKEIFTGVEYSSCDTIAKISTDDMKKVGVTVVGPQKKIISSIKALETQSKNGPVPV
# [7] = target: T1, Ephrin type-A receptor 3 (Homo sapiens); conditions: at 1 µM
# [8] = target: Ephrin type-A receptor 4 (Homo sapiens) (UniProt P54764); conditions: at 0.1 µM
# [9] = target: Ephrin type-A receptor 4 (Homo sapiens) (UniProt P54764); conditions: at 1 µM
# [10] = target: T2, Ephrin type-B receptor 2 (Homo sapiens) (UniProt P29323); conditions: at 0.1 µM
# T2 sequence (whole entry): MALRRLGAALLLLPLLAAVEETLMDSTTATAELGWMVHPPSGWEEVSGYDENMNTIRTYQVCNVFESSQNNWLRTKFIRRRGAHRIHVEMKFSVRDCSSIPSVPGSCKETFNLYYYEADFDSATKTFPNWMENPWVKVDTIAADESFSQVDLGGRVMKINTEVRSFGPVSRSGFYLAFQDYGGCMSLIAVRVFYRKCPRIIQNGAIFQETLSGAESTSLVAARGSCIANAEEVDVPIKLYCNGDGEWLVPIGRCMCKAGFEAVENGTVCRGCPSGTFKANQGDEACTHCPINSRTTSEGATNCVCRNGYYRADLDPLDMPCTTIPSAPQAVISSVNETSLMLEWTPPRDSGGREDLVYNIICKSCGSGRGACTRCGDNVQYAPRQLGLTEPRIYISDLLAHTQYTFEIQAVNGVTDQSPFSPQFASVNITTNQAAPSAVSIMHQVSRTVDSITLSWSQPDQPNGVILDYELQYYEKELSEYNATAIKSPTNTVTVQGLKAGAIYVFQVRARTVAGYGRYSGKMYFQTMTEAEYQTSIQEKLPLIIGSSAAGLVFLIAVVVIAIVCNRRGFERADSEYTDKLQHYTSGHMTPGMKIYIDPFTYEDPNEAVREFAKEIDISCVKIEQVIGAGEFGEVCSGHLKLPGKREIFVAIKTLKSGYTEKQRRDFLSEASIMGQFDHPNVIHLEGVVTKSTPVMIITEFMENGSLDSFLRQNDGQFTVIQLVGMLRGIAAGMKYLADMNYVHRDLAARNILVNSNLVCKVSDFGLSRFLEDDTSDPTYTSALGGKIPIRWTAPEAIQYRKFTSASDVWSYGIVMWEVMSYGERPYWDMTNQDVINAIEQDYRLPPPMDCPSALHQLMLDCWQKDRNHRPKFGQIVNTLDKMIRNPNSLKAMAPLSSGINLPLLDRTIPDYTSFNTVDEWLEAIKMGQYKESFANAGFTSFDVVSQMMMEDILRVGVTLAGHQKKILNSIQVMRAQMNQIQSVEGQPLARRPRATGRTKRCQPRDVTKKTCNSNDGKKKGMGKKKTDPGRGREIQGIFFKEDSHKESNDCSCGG
# [11] = target: T2, Ephrin type-B receptor 2 (Homo sapiens); conditions: at 1 µM
# [12] = target: T3, Ephrin type-B receptor 3 (Homo sapiens) (UniProt P54753); conditions: at 0.1 µM
# T3 sequence (whole entry): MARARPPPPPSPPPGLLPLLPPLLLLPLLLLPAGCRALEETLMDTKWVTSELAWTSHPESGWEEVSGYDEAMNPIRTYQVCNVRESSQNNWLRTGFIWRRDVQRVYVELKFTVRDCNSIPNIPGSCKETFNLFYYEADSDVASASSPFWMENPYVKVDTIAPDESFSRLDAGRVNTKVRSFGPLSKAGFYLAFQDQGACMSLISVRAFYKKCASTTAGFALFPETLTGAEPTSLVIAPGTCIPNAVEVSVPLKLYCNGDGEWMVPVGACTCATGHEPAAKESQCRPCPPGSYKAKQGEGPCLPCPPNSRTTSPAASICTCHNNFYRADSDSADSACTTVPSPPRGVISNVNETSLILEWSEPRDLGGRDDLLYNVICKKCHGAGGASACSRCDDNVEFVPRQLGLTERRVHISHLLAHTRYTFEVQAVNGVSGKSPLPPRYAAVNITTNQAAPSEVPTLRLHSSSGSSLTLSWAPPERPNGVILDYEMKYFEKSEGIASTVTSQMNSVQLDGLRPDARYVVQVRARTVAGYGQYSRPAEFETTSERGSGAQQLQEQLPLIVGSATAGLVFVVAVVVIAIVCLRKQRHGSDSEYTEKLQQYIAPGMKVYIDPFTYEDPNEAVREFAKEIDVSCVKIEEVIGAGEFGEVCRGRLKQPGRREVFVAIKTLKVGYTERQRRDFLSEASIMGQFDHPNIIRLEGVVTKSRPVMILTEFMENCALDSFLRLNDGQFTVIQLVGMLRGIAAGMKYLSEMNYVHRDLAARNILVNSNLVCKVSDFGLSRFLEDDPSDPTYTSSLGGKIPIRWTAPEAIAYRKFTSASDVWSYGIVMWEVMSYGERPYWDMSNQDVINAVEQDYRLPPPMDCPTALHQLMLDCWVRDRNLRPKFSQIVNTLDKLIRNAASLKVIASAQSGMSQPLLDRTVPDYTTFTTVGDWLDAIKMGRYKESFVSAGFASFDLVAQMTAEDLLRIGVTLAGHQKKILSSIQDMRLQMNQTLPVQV
# [13] = target: T3, Ephrin type-B receptor 3 (Homo sapiens); conditions: at 1 µM
# [14] = target: T4, Ephrin type-B receptor 4 (Homo sapiens) (UniProt P54760); conditions: at 0.1 µM
# T4 sequence (whole entry): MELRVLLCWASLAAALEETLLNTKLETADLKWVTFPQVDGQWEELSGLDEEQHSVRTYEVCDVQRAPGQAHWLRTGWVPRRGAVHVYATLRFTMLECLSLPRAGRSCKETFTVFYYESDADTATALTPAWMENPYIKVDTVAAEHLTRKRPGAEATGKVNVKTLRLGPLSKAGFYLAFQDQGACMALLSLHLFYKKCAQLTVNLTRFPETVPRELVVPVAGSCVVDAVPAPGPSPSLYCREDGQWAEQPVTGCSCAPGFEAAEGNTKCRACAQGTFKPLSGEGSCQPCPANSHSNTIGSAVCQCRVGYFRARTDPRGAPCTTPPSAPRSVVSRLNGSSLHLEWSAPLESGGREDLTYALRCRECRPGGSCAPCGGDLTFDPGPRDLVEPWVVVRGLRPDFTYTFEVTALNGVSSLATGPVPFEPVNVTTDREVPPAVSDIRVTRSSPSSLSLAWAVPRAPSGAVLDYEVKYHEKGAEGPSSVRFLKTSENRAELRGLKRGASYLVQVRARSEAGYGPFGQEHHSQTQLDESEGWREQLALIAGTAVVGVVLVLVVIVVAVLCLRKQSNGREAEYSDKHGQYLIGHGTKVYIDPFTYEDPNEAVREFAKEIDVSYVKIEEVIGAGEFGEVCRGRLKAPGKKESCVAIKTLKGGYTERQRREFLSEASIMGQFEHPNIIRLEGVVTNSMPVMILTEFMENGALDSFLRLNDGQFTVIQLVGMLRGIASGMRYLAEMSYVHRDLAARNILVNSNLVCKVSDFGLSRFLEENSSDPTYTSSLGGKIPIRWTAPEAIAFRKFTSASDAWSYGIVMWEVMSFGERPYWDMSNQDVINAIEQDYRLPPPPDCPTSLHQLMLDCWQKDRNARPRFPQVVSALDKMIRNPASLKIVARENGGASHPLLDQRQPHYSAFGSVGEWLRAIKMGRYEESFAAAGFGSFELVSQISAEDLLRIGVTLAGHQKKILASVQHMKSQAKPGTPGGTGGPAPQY
# [15] = target: T4, Ephrin type-B receptor 4 (Homo sapiens); conditions: at 1 µM
# [16] = target: Receptor tyrosine-protein kinase erbB-2 (Homo sapiens) (UniProt P04626); conditions: at 0.1 µM
# Sequence of Receptor tyrosine-protein kinase erbB-2 (Homo sapiens) (P04626 whole entry): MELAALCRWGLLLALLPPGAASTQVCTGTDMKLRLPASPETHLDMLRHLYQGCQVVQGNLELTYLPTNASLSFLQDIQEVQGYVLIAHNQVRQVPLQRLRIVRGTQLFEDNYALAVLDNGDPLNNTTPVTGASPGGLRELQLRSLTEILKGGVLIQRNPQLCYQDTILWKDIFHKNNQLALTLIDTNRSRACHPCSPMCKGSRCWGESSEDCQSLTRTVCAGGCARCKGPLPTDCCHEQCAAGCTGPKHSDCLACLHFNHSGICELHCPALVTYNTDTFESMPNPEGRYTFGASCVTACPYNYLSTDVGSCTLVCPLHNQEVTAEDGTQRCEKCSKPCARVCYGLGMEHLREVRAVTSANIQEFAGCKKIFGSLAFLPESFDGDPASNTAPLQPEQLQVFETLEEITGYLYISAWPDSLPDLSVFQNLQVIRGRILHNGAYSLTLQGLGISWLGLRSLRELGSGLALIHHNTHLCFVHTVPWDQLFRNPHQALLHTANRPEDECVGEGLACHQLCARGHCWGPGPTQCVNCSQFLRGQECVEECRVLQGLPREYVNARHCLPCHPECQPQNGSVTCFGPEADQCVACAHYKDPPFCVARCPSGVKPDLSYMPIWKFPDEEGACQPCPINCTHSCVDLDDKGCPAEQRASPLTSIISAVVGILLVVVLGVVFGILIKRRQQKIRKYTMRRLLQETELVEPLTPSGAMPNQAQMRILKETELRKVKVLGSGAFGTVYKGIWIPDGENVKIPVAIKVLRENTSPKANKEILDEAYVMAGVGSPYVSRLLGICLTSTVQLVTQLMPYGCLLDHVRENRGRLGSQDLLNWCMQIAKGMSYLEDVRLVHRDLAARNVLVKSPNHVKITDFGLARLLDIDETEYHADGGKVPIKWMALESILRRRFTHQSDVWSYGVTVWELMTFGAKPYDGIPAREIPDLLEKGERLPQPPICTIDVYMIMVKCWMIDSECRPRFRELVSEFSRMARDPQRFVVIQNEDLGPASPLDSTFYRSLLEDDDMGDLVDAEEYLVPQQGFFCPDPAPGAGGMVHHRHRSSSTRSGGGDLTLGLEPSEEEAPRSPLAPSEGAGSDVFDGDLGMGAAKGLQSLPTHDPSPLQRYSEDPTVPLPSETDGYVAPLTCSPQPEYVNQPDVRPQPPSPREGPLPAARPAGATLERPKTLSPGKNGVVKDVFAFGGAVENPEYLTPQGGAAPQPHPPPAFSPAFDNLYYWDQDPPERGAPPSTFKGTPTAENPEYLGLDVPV
# [17] = target: Receptor tyrosine-protein kinase erbB-2 (Homo sapiens) (UniProt P04626); conditions: at 1 µM
# [18] = target: Receptor tyrosine-protein kinase erbB-4 (Homo sapiens) (UniProt Q15303); conditions: at 0.1 µM
# [19] = target: Receptor tyrosine-protein kinase erbB-4 (Homo sapiens) (UniProt Q15303); conditions: at 1 µM
# [20] = target: Tyrosine-protein kinase Fer (Homo sapiens) (UniProt P16591); conditions: at 0.1 µM;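 further: reported figures are averaged percent inhibition of FER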
# Sequence of Tyrosine-protein kinase Fer (Homo sapiens) (P16591 whole entry, looked up): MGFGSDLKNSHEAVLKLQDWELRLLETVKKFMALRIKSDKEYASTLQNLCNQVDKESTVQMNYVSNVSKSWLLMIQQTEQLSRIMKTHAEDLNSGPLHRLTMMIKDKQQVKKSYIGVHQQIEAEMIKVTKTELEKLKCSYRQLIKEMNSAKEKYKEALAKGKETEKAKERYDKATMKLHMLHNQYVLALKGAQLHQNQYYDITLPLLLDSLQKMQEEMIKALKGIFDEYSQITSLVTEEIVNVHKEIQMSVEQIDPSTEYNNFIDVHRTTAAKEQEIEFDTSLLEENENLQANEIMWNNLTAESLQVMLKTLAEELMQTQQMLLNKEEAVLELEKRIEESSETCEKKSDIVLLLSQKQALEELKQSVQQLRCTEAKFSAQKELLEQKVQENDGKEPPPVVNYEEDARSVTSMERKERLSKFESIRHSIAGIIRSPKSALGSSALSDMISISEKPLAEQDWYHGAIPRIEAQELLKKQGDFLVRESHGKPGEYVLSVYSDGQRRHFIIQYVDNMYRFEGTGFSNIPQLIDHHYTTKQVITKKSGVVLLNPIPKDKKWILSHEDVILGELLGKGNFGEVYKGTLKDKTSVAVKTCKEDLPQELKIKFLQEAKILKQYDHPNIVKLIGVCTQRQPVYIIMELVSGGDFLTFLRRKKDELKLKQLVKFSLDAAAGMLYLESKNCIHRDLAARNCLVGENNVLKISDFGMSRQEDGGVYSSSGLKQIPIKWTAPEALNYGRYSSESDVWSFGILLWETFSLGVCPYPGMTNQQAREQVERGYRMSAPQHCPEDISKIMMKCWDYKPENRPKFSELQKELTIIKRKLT
# Sequence of Epidermal growth factor receptor (Homo sapiens), P00533 [T790M] (P00533 whole entry T790M): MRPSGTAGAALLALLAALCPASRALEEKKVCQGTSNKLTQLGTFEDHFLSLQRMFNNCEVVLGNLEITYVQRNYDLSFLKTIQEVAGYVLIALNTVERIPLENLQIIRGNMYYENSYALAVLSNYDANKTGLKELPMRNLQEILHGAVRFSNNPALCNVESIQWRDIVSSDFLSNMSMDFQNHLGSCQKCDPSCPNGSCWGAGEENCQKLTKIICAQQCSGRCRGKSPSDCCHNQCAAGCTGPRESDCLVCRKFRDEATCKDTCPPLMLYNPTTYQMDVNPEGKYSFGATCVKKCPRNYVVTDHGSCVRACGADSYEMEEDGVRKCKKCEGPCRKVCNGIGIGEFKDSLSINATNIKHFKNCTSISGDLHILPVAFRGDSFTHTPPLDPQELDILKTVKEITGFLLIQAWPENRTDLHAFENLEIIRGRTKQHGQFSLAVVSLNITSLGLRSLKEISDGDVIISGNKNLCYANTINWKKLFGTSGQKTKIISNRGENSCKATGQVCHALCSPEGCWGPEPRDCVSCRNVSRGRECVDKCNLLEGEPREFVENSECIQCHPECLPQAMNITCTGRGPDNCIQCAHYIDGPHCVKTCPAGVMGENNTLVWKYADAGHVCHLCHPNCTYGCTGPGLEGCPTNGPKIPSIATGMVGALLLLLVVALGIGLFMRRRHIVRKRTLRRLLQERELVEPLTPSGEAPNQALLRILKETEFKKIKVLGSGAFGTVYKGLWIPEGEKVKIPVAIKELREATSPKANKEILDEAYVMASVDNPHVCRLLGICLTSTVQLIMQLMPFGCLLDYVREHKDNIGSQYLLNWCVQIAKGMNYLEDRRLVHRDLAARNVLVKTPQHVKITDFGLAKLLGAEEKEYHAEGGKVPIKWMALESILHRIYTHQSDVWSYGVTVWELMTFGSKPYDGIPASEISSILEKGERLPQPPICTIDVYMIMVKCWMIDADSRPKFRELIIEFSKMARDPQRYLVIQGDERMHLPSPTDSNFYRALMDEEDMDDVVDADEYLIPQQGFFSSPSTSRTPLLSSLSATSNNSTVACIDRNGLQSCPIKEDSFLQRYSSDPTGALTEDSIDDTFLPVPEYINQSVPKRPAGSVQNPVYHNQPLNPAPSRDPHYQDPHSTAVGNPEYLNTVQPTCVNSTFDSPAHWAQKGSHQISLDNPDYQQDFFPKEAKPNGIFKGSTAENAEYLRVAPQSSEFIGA
SMILES,inhibition [1] [%],inhibition [2] [%],inhibition [3] [%],inhibition [4] [%],inhibition [5] [%],inhibition [6] [%],inhibition [7] [%],inhibition [8] [%],inhibition [9] [%],inhibition [10] [%],inhibition [11] [%],inhibition [12] [%],inhibition [13] [%],inhibition [14] [%],inhibition [15] [%],inhibition [16] [%],inhibition [17] [%],inhibition [18] [%],inhibition [19] [%],inhibition [20] [%]
C/C(Nc1ccc(S(N)(=O)=O)cc1)=C1/C(=O)Nc2ccccc21,0.03,-0.46,-1.66,-4.14,-3.36,-8.6,-1.74,-4.44,-2.02,-3.98,-0.51,-3.87,-3.57,-2.17,-2.22,-3.56,-3.5,-5.37,-8.14,0.46
COC(=O)Nc1nc2ccc(Sc3ccc(NC(=O)Nc4cc(C(F)(F)F)ccc4F)cc3)cc2[nH]1,0.47,4.21,1.97,25.8,89.6,9.91,34.5,49.5,81.6,43.4,79.9,3.25,11.3,6.3,57.2,0.24,1.41,1.95,–,1.93
O=C(NCC1CC1)c1ccc(-c2cccc(C(=O)NC3CC3)c2)cc1,-1.31,-1.91,3.8,2.47,1.67,2.75,4.67,4.89,-0.51,6.78,11.8,3.55,2.98,1.37,1.03,-0.54,1.1,16.7,6.05,0.26
COc1ccc2cc(-c3c(-c4ccncc4)nc(-c4ccc(S(C)(=O)=O)cc4C)n3C)ccc2c1,3.3,1.66,2.57,0.22,0.86,4.84,3.83,9.07,17.6,4.7,12.5,7.13,10.9,4.32,14.2,5.67,8.01,15,44.4,3.19
CS(=O)(=O)CCNCc1cc(-c2cc3c(Nc4ccc(OCc5cccc(F)c5)c(Cl)c4)ncnc3s2)cs1,6.23,1.25,6.55,0.54,-0.67,1.87,2.18,8.11,10.4,12.3,7.92,0.62,4.6,-0.19,2.96,3.61,60.2,22.7,76.7,2.65
O=C1Nc2ccccc2/C1=C/Nc1ccc(-n2cncn2)cc1,4.3,2.89,1.3,1.55,1.91,2.74,4.04,4.98,12.3,3.5,8.52,4.57,2.77,2.19,2.59,3.17,9.83,9.69,12.5,3.94
C[C@@H](Oc1cc(-n2cnc3ccc(OCC4CCN(C)CC4)cc32)sc1C(N)=O)c1ccccc1Cl,3.47,-2.11,7.41,1.42,1.71,3.99,4.27,8.9,11.6,9.82,8.25,2.8,6.12,5.24,3.86,41.4,4.61,9.63,13.1,1.28
COc1ccc2ncn(-c3cc(O[C@H](C)c4ccccc4Cl)c(C(N)=O)s3)c2c1,1.63,1.69,4.57,-1.86,-2.71,-1.12,1.39,6.03,9.66,6.75,12,0.01,0.43,-2.13,-1.28,2.78,2.8,1.62,4.43,2.82
